# Experimental data: PubChem BioAssay (EPA / NIEHS)
# Several values for one entry are separate records, joined by “and”; a condition that tells them apart may be missing. Equal entries are not always repeated. Activity calls are given as the source filed them. How the source made its calls: active means hit-call score of the fitted dose curve at least 0.9, where 1 is the maximum; inactive means score below 0.9.
# Test: CCTE_Shafer_MEA_dev_per_network_spike_spike_number_mean: CCTE's Neural Network Formation Assay for Mean Number of Spikes in a Network Spike, Shafer Lab (AID 2284053)
# Protocol: CCTE_Shafer_MEA_dev assay is conducted using Axion Biosystems 48 well microelectrode array (MEA) plates and Maestro recording system. Each well of the MEA plate contains a grid of 16 microelectrodes embedded in the culture surface. Electrically active cells, such as neurons, can be cultured over the electrodes, and electrical activity in these cells can be recorded extracellularly. The spontaneous firing of neurons is captured from each electrode on a microsecond timescale providing both temporally and spatially precise data. […] The CCTE_Shafer_MEA_dev assay uses primary cultures of rat cortical neurons. Recordings are made on days post-plating 5, 7, 9 and 12. As these cultures mature over time, neural networks develop functional activity and form cohesive networks in which electrical activity can be highly coordinated. CCTE_Shafer_MEA_dev_per_network_spike_spike_number_mean is 1 of 19 assay components of the CCTE_Shafer_MEA_dev assay. It measures the average number of spikes (action potential firings) in a network spike (temporally-clustered group of spikes across multiple electrodes) as the number of spikes that occur within a 0.05 s time window at the peak of a network spike divided by the total number of network spikes during a recording in a microelectrode array (MEA) using Axion Biosystems Maestro 768 channel amplifier with the AxIS adaptive spike detector. To collapse across multiple recordings made on days post-plating 5, 7, 9 and 12, the trapezoidal area-under-the-curve of the component is calculated.Data from the assay component CCTE_Shafer_MEA_dev_per_network_spike_spike_number_mean was analyzed into 1 assay endpoint. This assay endpoint, CCTE_Shafer_MEA_dev_per_network_spike_spike_number_mean, was analyzed in the negative analysis fitting direction relative to DMSO as the negative control and baseline of activity. Using a type of functional reporter, gain or loss-of-signal activity can be used to understand electrical activity.
# On the day prior to culture, each well was coated thoroughly with 150 uL of 0.05% polyethyleneimine (PEI, Sigma Cat P3143) in 50 mM HEPES (Sigma Cat H7523) at a pH of 8. The plate was incubated at 37C for one hour. PEI was rinsed out with 500 uL of sterile water three times. Plates were stored at 4C until the day of culture. This culture was plated at a seeding density of 1.5 x 10^5 cells/well on a 48-well MEA plate, prepared as described above. Cells were administered via a 25 uL media/laminin ([…]; Sigma Cat L2020-1MG) drop directly onto the microelectrode array, as adding the cells with the laminin results in better attachment than pre-coating with laminin. After 2 hours, an additional 475 uL of cortical media was added and the cells returned to the incubator. Exposure starts at day 0 of plating and is continued over twelve days of network development until the experiment is terminated. Cells are fed with fresh medium on DIV 5 and 9, following the recordings on those days. The entire volume of media in the well is exchanged and any vehicle or compound treatment is renewed. Complete details are found in OP-NHEERL/ISTD/SBB/TJS/2015-03-r0 (available on request, email shafer.tim@epa.gov). Measurement of the electrical activity is non-invasive, and recordings can be made from the same plate over multiple different days of the culture. In cortical neurons, this allows for the measurement of extracellular action potentials over the period during which networks form in the MEA plate.
Structure (SMILES),outcome,AC50
NC(=O)N1c2ccccc2C=Cc2ccccc21,inactive,
CCOc1ccc2[nH]cc(C(=O)NCc3ccccc3)c(=O)c2n1,inactive,
OC(O)(C(F)C(O)(O)C(F)(F)F)C(F)(F)F,inactive,
FC(F)(F)COC(OCC(F)(F)F)OCC(F)(F)F,inactive,
NCC(F)(F)C(F)(F)C(F)(F)C(F)(F)F,inactive,
Cn1cc[nH]c1=S,inactive,
NNC(=O)c1ccncc1,inactive,
OC(Cn1cncn1)(Cn1cncn1)c1ccc(F)cc1F,inactive,
OCCC(F)(F)C(F)(F)C(F)(F)C(F)(F)F,inactive,
CCN(CC)C(=S)SSC(=S)N(CC)CC,,102 nM (active) and 55.3 nM (active)
FC(F)(F)C(F)(F)C(F)(F)C(F)(F)C(F)(F)C(F)(F)I,inactive,
O=C(Cl)C(F)(F)C(F)(F)C(F)(F)C(=O)Cl,inactive,
CCCC(CCC)C(=O)O,,576 µM (active)
C[C@]12C=CC(=O)C=C1CC[C@H]1[C@@H]3C[C@@H](O)[C@](O)(C(=O)CO)[C@@]3(C)C[C@H](O)[C@@]12F,inactive,
c1ccc2c(c1)-c1cccc3c1c-2cc1ccccc13,inactive,
c1ccc2cc3ccccc3cc2c1,inactive,
CC[C@H](C)C(=O)O[C@H]1C[C@H](O)C=C2C=C[C@H](C)[C@H](CC[C@@H](O)C[C@@H](O)CC(=O)O)[C@H]21,inactive,
Nc1ccn([C@@H]2O[C@H](CO)[C@@H](O)[C@@H]2O)c(=O)n1,,118 nM (active) and 206 nM (active)
COc1cc2c(c(OC)c1OC)-c1ccc(OC)c(=O)cc1[C@@H](NC(C)=O)CC2,,0.0127 µM (active)
